CHOP inhibitor – CHOP inhibition in unfolded protein response. CHO-K1 CHOP-promoter luciferase, tunicamycin-induced, 15-18 h. inhibition, % at 10 µM. actives 3.8% (n = 220,000);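 active = compounds that reduced the stress-induced luciferase reporter signal by more than about 70% of percent inhibition, limit read from the data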;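 also: 0% = tunicamycin plus vehicle and 100% = wells without tunicamycin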
WT yeast gro inh – growth inhibition of WT yeast, mitochondrial fusion screen; mitochondrial fusion phenotypic screen, WT strain; inhibition, % at 10 µM; AID 1362; actives 2.1% (n = 190,000); in the data active = inhibition above about 58%; tested in S. cerevisiae
Lmaj promast – inhibitors of Leishmania major promastigote growth; inhibition, % at 10 µM; Leishmania major promastigotes, resazurin fluorescence viability; actives 9% (n = 200,000); in the data active = inhibition above about 50%;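 also: promastigotes grown with compound for 44 hours at 28 °C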
RAM network inh – yeast RAM network inhibition. S. cerevisiae dse1pr::URA3 reporter, 5-FOA growth OD615, 2 d; analog-sensitive cbk1-as2 kinase mutant strain. inhibition, % at 50 µM. actives 1.8% (n = 190,000). AID 868;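 active = inhibition above a set limit, 3 SD over mean compound inhibition, cut at about 8.4% in these data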;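 also: 0% = DMSO-only wells with no growth and 100% = 10 µM 1-NA-PP1 full growth; inhibition rescues growth on 5-FOA so higher OD means more RAM inhibition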
CHOP inh conf – confirmation of CHOP induction inhibitors; shares compounds with CHOP inhibitor; CHO-CHOP promoter luciferase reporter, tunicamycin-induced, luminescence; inhibition, % at 10 µM; actives 45% (n = 2,100); AID 504437;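 active = mean of three repeat readings of reporter signal inhibition above a set limit, cut at about 70% in these data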;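 also: 0% = tunicamycin plus vehicle and 100% = wells lacking tunicamycin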
Starred values were filed as active, the others as inactive; . = no result given. In the library only some 13% were active in any assay of this set; here they are far more common.

SMILES | CHOP inhibitor | WT yeast gro inh | Lmaj promast | RAM network inh | CHOP inh conf
CC(=O)NCc1ccc(C(=O)CCl)s1 | 107.8* | -11.3 | 100.4* | 1.1 | 107.4*
Cc1ccc2[nH]c(=O)c(C3C(C#N)=C(N)Oc4c3ccc3cccnc43)cc2c1 (stereo unspecified) | 97.5* | 5.6 | 95.8* | 1.6 | 28.0
CCN(CC)S(=O)(=O)c1cccc(NC(=O)Nc2cccc(C(F)(F)F)c2)c1 | 99.9* | 18.8 | 100.5* | 7.8 | 124.0*
NS(=O)(=O)c1ccc(NC(=O)COC(=O)c2cn(-c3ccccc3)nc2-c2ccccc2)cc1 | 97.5* | . | . | . | -1.3
Cn1c(CCNC(=O)c2ccc(Cl)c(Cl)c2)nnc1SCc1ccc(Cl)c(Cl)c1 | 99.5* | 14.2 | -1.8 | 8.8* | 51.7
COc1ccc2oc(-c3ccc(NC(=O)c4ccc(N5CCOCC5)c([N+](=O)[O-])c4)cc3)nc2c1 | 2.4 | 7.7 | -0.4 | 7.6 | .
N=C1/C(=C\c2ccc(-c3ccc(C(=O)O)cc3)o2)C(=O)N=C2SC=C(c3ccccc3)N12 | 100.3* | . | . | . | 37.6
COC(=O)c1c(NC(=O)COC(=O)c2ccccc2O)sc2c1CCCCC2 | 10.5 | -5.4 | 6.0 | 2.0 | .
O=c1c(-c2nnc(SCc3ccc(Cl)cc3)o2)cccn1Cc1ccccc1 | 40.9 | 23.4 | 9.3 | 6.5 | .
Cc1cc(C)cc(NC(=S)N2CCC(NC(=O)c3ccccc3C)CC2)c1 | 9.4 | -6.3 | 3.1 | 4.9 | .
CCn1c(=O)c(C(=O)Nc2nc3ccccc3[nH]2)c(O)c2ccccc21 | . | 83.9* | 32.6 | 0.0 | 120.3*
CCCCCCCCCCCC(=O)NC1CCS(=O)(=O)C1 (stereo unspecified) | 5.0 | 17.8 | 6.8 | 3.5 | .
O=C(Nc1c(-c2ccccc2)nc2sccn12)c1ccccc1 | 19.8 | 3.5 | 14.1 | -2.3 | .
O=C1c2ccccc2C(=O)N1Cc1ccccn1 | -1.5 | -2.6 | -15.0 | 2.2 | .
COc1cc(S(=O)(=O)NCc2ccc3c(c2)OCO3)ccc1Cl | 20.6 | 5.8 | -4.1 | 1.7 | .
Clc1nc2c(-c3ccccc3)nnn2c2ccccc12 | 100.8* | . | . | . | -79.6
O=[N+]([O-])c1ccc(NC(=S)NCCc2ccc(Cl)cc2)cc1 | 105.3* | 83.3* | 91.4* | 2.9 | 94.0*
CN1C(=O)CSc2ccc(NC(=O)N3CCN(c4ccccn4)CC3)cc21 | -11.5 | -18.1 | -2.5 | 1.4 | .
CC(=O)Nc1ccc(NC(=O)Nc2ccc3c(c2)N(C)C(=O)CS3)cc1 | 14.7 | -4.9 | 2.1 | 3.7 | .
Cc1ccc(NC(=O)Nc2cc(Cl)ccc2C2COC(=O)C2=N)cc1 (stereo unspecified) | 101.0* | -1.4 | -1.6 | 2.5 | 61.7
O=C(OCn1ncc(Cl)c(Cl)c1=O)c1ccc(F)cc1 | 106.5* | -1.1 | 97.8* | 2.8 | 122.9*
O=C(Nc1sc2c(c1C(=O)N1CCOCC1)CCCCC2)c1cccnc1 | -1.4 | 11.1 | 17.4 | -0.6 | .
CCC(C)N1C(=O)S/C(=C/c2ccc(N3CCOCC3)cc2C)C1=O (stereo unspecified) | 19.0 | 18.8 | 0.1 | 8.1 | .
Cc1ccc(NC(=O)c2cc(NC(=O)c3ccco3)ccc2N2CCCCC2)cc1 | 99.8* | 4.6 | 9.8 | 2.0 | 87.5*
C/C=C(\C)C(=O)Nc1cccc(C2=NOC3(C2)C[C@H](C(N)=O)N(C(=O)C(c2ccccc2)c2ccccc2)C3)c1 (stereo partly specified) | 7.4 | . | . | . | .
SMILES | CHOP inhibitor | WT yeast gro inh | Lmaj promast | RAM network inh | CHOP inh conf
NC(=O)c1ccccc1NC(=O)NC1CCCCC1 | 11.3 | -7.2 | -3.2 | 1.2 | .
CCOc1cc(CNc2ccccc2)cc(Br)c1OCc1ccccc1F | 54.9 | 40.7 | 3.3 | 2.6 | .
Cc1nn(C)c2nc(-c3cccs3)cc(C(F)(F)F)c12 | 58.7 | 10.6 | -6.7 | 3.8 | .
CCCNC(=O)c1nnsc1S(=O)c1ccc(Cl)cc1 (stereo unspecified) | 107.2* | 85.5 | 100.4* | -1.5 | 140.8*
CCc1ccc(C(=O)/C=C/c2ccc([N+](=O)[O-])o2)cc1 | 105.7* | 60.2* | 100.5* | 1.5 | 139.8*
FC(F)(F)c1cccc(Sc2nc(-c3ccccc3)nnc2C(F)(F)F)c1 | 108.5* | -9.3 | 46.0 | 8.6* | 108.7*
CCc1ccc2c(c1)/C(=C/C(=O)c1cccs1)C(=O)N2 | 108.7* | 80.7 | 100.5* | -0.3 | -22.5
Cc1cccc(NC2=C(NCCO)C(=O)c3ccccc3C2=O)c1 | 5.4 | 15.0 | -6.8 | 1.9 | .
CCOC(=O)c1sc(NC(=O)CN2C(=O)NC3(CCCCCCC3)C2=O)c(C(=O)OCC)c1C | 13.7 | . | . | . | .
Cc1[nH]c2ccccc2c1/C=N/Nc1nncn1N | -1.8 | -5.8 | 9.5 | 1.1 | .
Cc1ccc(C(C(=O)NC2CCCCC2)N(C(=O)Cc2c[nH]c3ccccc23)c2ccccc2C)o1 (stereo unspecified) | 100.0* | -1.4 | 15.2 | 3.3 | 86.1*
COc1ccc(Cn2c(C)c(C)c(C#N)c2NC(=O)Nc2ccc(Cl)cc2)cc1 | 105.8* | -7.4 | -8.6 | 2.5 | 102.9*
CCN(CC(=O)NC(C)(C)C)C(=O)C(c1ccccc1)c1ccccc1 | 10.6 | -1.3 | 8.6 | 0.6 | .
Nc1c(S(=O)(=O)c2ccccc2)c2nc3ccccc3nc2n1C1CC1 | 18.0 | 5.9 | 20.5 | 0.0 | .
Cn1c(CNC(=O)OC(C)(C)C)n[nH]c1=S | 9.5 | -11.1 | -9.1 | 1.4 | .
CCNC(=O)CN1C(=O)NC2(CCCCCC2)C1=O | 11.8 | -3.1 | -4.8 | -0.2 | .
CC1CCN(c2ccc(NC(=O)c3ccccc3[N+](=O)[O-])cc2)CC1 | 26.9 | -4.3 | -4.7 | -0.4 | .
Cc1ccc2nc(NCc3ccccc3)c(C=NCc3ccccc3)c(=O)n2c1 | -13.0 | 20.1 | -10.5 | 5.6 | .
FC(F)(F)c1nnc(-c2ccccc2)nc1Sc1ccc(Cl)cc1 | 114.2* | 15.7 | 30.7 | 6.9 | 118.9*
COC(=O)Oc1ccc(/C=N/NC(=O)CSCc2ccccc2Br)cc1OC | 96.1* | . | 41.1 | 2.2 | 75.1*
CCCCC(=O)NC(=S)Nc1ccc(NC(=O)C(C)C)c(OC)c1 | 11.0 | -7.4 | -3.4 | 6.3 | .
Cc1ccccc1N1CCN(C(=O)c2ccc(Oc3ccc(C(F)(F)F)cn3)cc2)CC1 | 103.3* | 74.7* | -2.1 | 5.6 | 73.2*
COc1cc2c(cc1OC)C(c1ccccc1)N(C(=O)CCl)CC2 (stereo unspecified) | 110.7* | -5.9 | 98.9* | 0.6 | 117.1*
Cc1ccc(NC(=O)c2ccc(OCc3c(C)noc3C)cc2)cc1 | 3.1 | . | . | . | .
Cc1cccc(NC2=C/C(=N/S(=O)(=O)c3cccs3)c3ccccc3C2=O)c1 | 106.4* | 20.4 | 18.7 | 5.6 | 114.1*
S=C(Nc1ccc(Cl)cc1)N1CCCCC1 | 57.3 | -3.2 | -4.6 | -0.6 | .
O=C(COc1ccc(F)cc1)N1c2ccccc2CCc2ccccc21 | 13.6 | 3.8 | 1.2 | 1.5 | .
C=CCNC(=S)N1CCN(c2cccc(C(F)(F)F)c2)CC1 | 47.7 | 70.8 | 5.9 | -0.4 | .
O=S(=O)(Nc1cc(Sc2cccc3cccnc23)c(O)c2ccccc12)c1ccc(F)cc1 | 106.9* | 49.5 | 100.4* | 3.5 | 107.7*
COc1ccc(CNC(=O)CCCn2nc([N+](=O)[O-])cc2C)cc1 | 3.5 | -19.3 | -6.1 | 0.0 | .

Compound activity (PubChem)
